From PubChem
Pf Dd2 growth: P. falciparum Dd2 growth inhibitors, primary screen, SYBR Green fluorescence, single dose replicates; AID 1159554, 2015; 72 h; active compounds read low; 94,000 compounds, 2.3% hits; activity change, % at 10 µM; in the data active means activity change below about -80%
C diff HTS: C. difficile growth inhibitors, primary screen, HTS. AID 1259249, 2017. 86,000 compounds, 0.25% hits. Clostridium difficile clinical isolate growth, OD600, 24 h; active compounds read low. growth activity, negative = inhibition, % at 16 µg/mL (by protocol);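 active means mean growth activity at or below -80% and every replicate also at or below -80%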
Large screens that a line does not name were inactive. Shown are actives, neighbours in structure and some others; about 2.3% of the full set was active somewhere.

C[C@@H]1CCCCO[C@H](CN(C)C(=O)C2CCCCC2)[C@@H](C)CN([C@@H](C)CO)C(=O)c2cc(NC(=O)c3ccccc3)ccc2O1	Pf Dd2 growth -84.8
C[C@@H]1CCCCO[C@@H](CN(C)Cc2ccc(C(=O)O)cc2)[C@@H](C)CN([C@@H](C)CO)C(=O)c2cc(NC(=O)c3ccncc3)ccc2O1	none
C[C@@H]1CCCCO[C@H](CN(C)S(=O)(=O)c2cccs2)[C@H](C)CN([C@@H](C)CO)C(=O)c2cc(NC(=O)NC3CCCCC3)ccc2O1	Pf Dd2 growth -83.8
CO[C@H]1CN(C)C(=O)c2cc(NC(=O)C3CC3)ccc2OC[C@H](C)N(C(=O)c2ccccc2F)C[C@@H]1C	none
O=C(Nc1ccc(F)cc1)N1CCCCN2[C@H](C1)[C@H](c1ccc(C#Cc3ccccc3)cc1)[C@@H]2CO	Pf Dd2 growth -89.4
O=C(C[C@H]1C=C[C@H](NC(=O)Nc2ccc(F)cc2)[C@H](CO)O1)NCc1ccccn1	none
C[C@H](CO)N1C[C@H](C)[C@H](CN(C)Cc2ccc(C(F)(F)F)cc2)Oc2ccc(NC(=O)C3CC3)cc2CC1=O	none
C[C@H](CO)N1C[C@H](C)[C@@H](CN(C)C(=O)C2CCC2)Oc2cc(-c3cccnc3)ccc2S1(=O)=O	none
C[C@H](CO)N1C[C@H](C)[C@H](CN(C)Cc2ccc(C(F)(F)F)cc2)Oc2c(NC(=O)c3nc4ccccc4s3)cccc2C1=O	Pf Dd2 growth -86.6 (no result: C diff HTS)
O=C(C[C@H]1CC[C@@H]2[C@H](COC[C@@H](O)CN2Cc2cccc(Cl)c2)O1)N1CCOCC1	none (no result: C diff HTS)
C[C@@H]1CCCCO[C@@H](CN(C)C)[C@@H](C)CN([C@@H](C)CO)C(=O)c2cc(NC(=O)Nc3cccc4ccccc34)ccc2O1	none (no result: Pf Dd2 growth)
O=C(C[C@@H]1C[C@@H]2c3cc(NC(=O)CC4CC4)ccc3O[C@@H]2[C@H](CO)O1)NCc1ccccc1F	none
CC(C)NC(=O)N1CCCCN2[C@H](CO)[C@H](c3ccc(C#Cc4ccccc4)cc3)[C@@H]2C1	none
CN1C(=O)c2cc(NC(=O)c3ccc(F)cc3)ccc2OC[C@@H]2O[C@@H](CC(=O)NC3CCC3)CC[C@H]21	none
COc1cccc(-c2ccc3c(c2)[C@@H]2[C@@H](CCN2C(=O)c2ccc(F)cc2)[C@H](CO)N3)c1	none
CC(C)NC(=O)N(C)C[C@H]1OCCCC[C@@H](C)Oc2ccc(NS(=O)(=O)c3ccc(F)cc3)cc2C(=O)N([C@H](C)CO)C[C@H]1C	none (no result: Pf Dd2 growth)
Cc1ccc(S(=O)(=O)Nc2ccc3c(c2)C(=O)N([C@@H](C)CO)C[C@H](C)[C@H](CN(C)Cc2ccc(C(=O)O)cc2)OCCCC[C@@H](C)O3)cc1	none (no result: C diff HTS)
CO[C@@H]1CN(C)C(=O)c2ccc(NC(=O)c3nc4ccccc4s3)cc2OC[C@@H](C)N(Cc2cccnc2)C[C@H]1C	Pf Dd2 growth -90.1
COc1cccc(NC(=O)N2CC(=O)N3[C@H](C2)[C@H](c2ccc(C#CCC4CCCC4)cc2)[C@@H]3CO)c1	none
O=C(Nc1ccccc1F)N1CCCCN2[C@H](CO)[C@@H](c3ccc(C#Cc4ccccc4)cc3)[C@@H]2C1	none
C[C@@H]1CN([C@@H](C)CO)C(=O)c2cc(NS(C)(=O)=O)ccc2O[C@@H](C)CCCCO[C@@H]1CN(C)C(=O)NC1CCCCC1	none (no result: C diff HTS)
C[C@@H]1CN([C@@H](C)CO)C(=O)c2c(c3ccccc3n2C)-c2ccccc2CO[C@H]1CN(C)C(=O)Cc1ccccc1	Pf Dd2 growth -86.3
COc1ccc(S(=O)(=O)N(C)C[C@@H]2OCCCC[C@H](C)Oc3ccc(NC(=O)C4CCCCC4)cc3C(=O)N([C@H](C)CO)C[C@H]2C)cc1	Pf Dd2 growth -86
COc1ccc2c3c([nH]c2c1)[C@@H](CO)NCC31CN(C(=O)c2ccccc2)C1	none
COCC#Cc1cnc2c(c1)C(=O)N([C@@H](C)CO)C[C@H](C)[C@H](CN(C)Cc1ccc(-c3ccccc3)cc1)O2	none
O=C(CN1CCOCC1)NCC[C@H]1CC[C@H](NC(=O)Nc2ccc(C(F)(F)F)cc2)[C@@H](CO)O1	none (no result: C diff HTS)
COc1ccc(S(=O)(=O)N(C)C[C@H]2OCCCC[C@@H](C)Oc3ccc(NC(=O)c4ccccc4)cc3C(=O)N([C@H](C)CO)C[C@@H]2C)cc1	none
COc1ccc(C#Cc2ccc3c(c2)O[C@@H](CN(C)S(=O)(=O)c2ccccc2F)[C@@H](C)CN([C@@H](C)CO)S3(=O)=O)cc1	Pf Dd2 growth -90
O=C(C[C@@H]1CC[C@H]2[C@@H](COC[C@@H](O)CN2C(=O)c2ccncc2)O1)NCc1cccc(F)c1	none (no result: Pf Dd2 growth)
CCS(=O)(=O)NCC[C@@H]1CC[C@H](NC(=O)Cc2ccccn2)[C@@H](CO)O1	none (no result: C diff HTS)
C[C@H]1CN([C@@H](C)CO)C(=O)c2c(c3ccccc3n2C)-c2ccccc2CO[C@H]1CN(C)C(=O)Nc1ccccc1	none (no result: C diff HTS)
Cc1ccc(S(=O)(=O)N(C)C[C@@H]2OCCCC[C@H](C)Oc3ccc(NC(=O)C4CCCCC4)cc3C(=O)N([C@@H](C)CO)C[C@H]2C)cc1	Pf Dd2 growth -85
CN1CCN(C(=O)C[C@H]2CC[C@@H]3[C@H](COC[C@@H](O)CN3Cc3ccc4c(c3)OCO4)O2)CC1	none (no result: C diff HTS)
Fc1ccccc1-c1ccc(C2[C@@H]3CN(Cc4ccccn4)C[C@H]2N3)cc1 (some centres not stated)	none
C[C@@H]1CCCCO[C@@H](CN(C)Cc2ccc(C(=O)Nc3ccccc3N)cc2)[C@@H](C)CN([C@H](C)CO)C(=O)c2cc(NS(C)(=O)=O)ccc2O1	none
C[C@@H]1CN([C@@H](C)CO)C(=O)c2cc(C#Cc3ccccc3F)cnc2O[C@@H]1CN(C)C(=O)c1ccc2c(c1)OCO2	none
C[C@H](CO)N1C[C@H](C)[C@H](CN(C)C(=O)NC2CCCCC2)Oc2ccc(NC(=O)CCCN(C)C)cc2C1=O	none
COc1ccc2c3c([nH]c2c1)[C@H](CO)NCC31CCN(C(=O)C2CCOCC2)CC1	none
COc1ccc2c3c(n(C)c2c1)[C@H](CO)N(C)CC31CCN(S(=O)(=O)c2cccc(C)c2)CC1	none
C[C@H]1CN([C@@H](C)CO)C(=O)c2cc(NC(=O)Nc3cccc4ccccc34)ccc2O[C@H]1CN(C)C(=O)Nc1ccc(C(F)(F)F)cc1	Pf Dd2 growth -91.2
COc1ccc(S(=O)(=O)Nc2cccc3c2O[C@H](CN(C)S(=O)(=O)c2ccc(OC)cc2)[C@@H](C)CN([C@@H](C)CO)C3=O)cc1	none
